Assay results: PubChem BioAssay (Tox21)
Records with an inconclusive call do not appear. Calls of active or inactive are those of the source. Calls come from the whole dose curve; as a rule, active = well fitted activation curve with a large enough effect in the repeat runs; inconclusive = weak or mixed curves; inactive = flat fitted curve, though single readings scatter.

test: A CellTox Green Cytotoxicity Assay to monitor cytotoxicity in HepG2 cells - 32 hour (AID 1224883); conditions: CellTox Green fluorescence; series mostly up to 76.8 µM; cytotoxicity increase: at the top concentration; note: nearly all actives have a fitted effect of over 50% in size
Source text: National Center for Advancing Translational Sciences [NCATS]
NIH Chemical Genomics Center [NCGC]
U.S. Environmental Protection Agency [EPA]
National Institutes of Environmental Health Sciences [NIEHS]
National Toxicology Program [NTP]
Cell-based models are critical for drug discovery. Determining the natural cytotoxic effects resulting from test compounds is an essential research activity. A CellTox Green Cytotoxicity Assay to monitor cytotoxicity in real time of continues cell culture during 40 hours of the compound treatment was used to screen Tox21 10K library compounds in HepG2 cells. CellTox Green Cytotoxicity Assay is a nonlytic, homogeneous, biofluorescent method to measure cytotoxicity in cell culture after experimental manipulation. The assay system uses a proprietary asymmetric cyanine dye that is excluded from viable cells but preferentially stains the dead cell's DNA. […] Viable cells produce no appreciable increases in fluorescence. Therefore, the fluorescence signal produced by the binding interaction with dead cell DNA is proportional to cytotoxicity.
The mixture of HepG2 cell suspension and reagents were dispensed at 600cells/6 ul/well in 1536-well tissue culture treated black solid bottom plates using a Multidrop dispenser. After the assay plates were incubated at a 37 C/5% CO2 incubator for 5 hours, 23 nL of compounds dissolved in DMSO, positive and negative controls was transferred to the assay plate by a pintool work station. The plates were incubated at 37 C for 40 hours. The fluorescence intensity were measured at 0h, 8h, 16h, 24h, 32h and 40h time points using ViewLux plate reader during compound treatment.
% is set by controls: 0 for no effect and ±100 for the full control effect; potency is the fitted concentration of half-maximal effect.

Structure (SMILES)	cytotoxicity increase	Potency
C[C@@H]1CC[C@@]2(OC1)O[C@H]1C[C@H]3[C@@H]4CC[C@H]5C[C@@H](O)CC[C@]5(C)[C@H]4CC(=O)[C@]3(C)[C@H]1[C@@H]2C	-3.63% [at 6.97 µM] (inactive)	
CCCCCCCCCCCCCCCC/C=C/C1CC(=O)OC1=O (stereo not given)	-4.6% [at 35.3 µM] (inactive)	
CCc1ncc(C)[nH]1	-12.7% (inactive)	
CC(=O)OC/C=C(/C)CCC=C(C)C	-14.6% (inactive)	
CC(=O)c1c(C)cc(C(C)(C)C)cc1C		38.9 µM (active)
COc1cc(S(N)(=O)=O)cc(C(=O)O)c1OC	-0.819% [at 35.3 µM] (inactive)	
O=C(O)Cc1c(Cl)ccc(Cl)c1Cl	-0.358% (inactive)	
C[Si](C)(C)O[Si](O)(O)O	-6.73% (inactive)	
CC(C)C[P+](C)(CC(C)C)CC(C)C	2.23% (inactive)	
Cc1cc(=O)oc2cc(O[C@@H]3SC[C@@H](O)[C@H](O)[C@H]3O)ccc12	-6.68% [at 35.3 µM] (inactive)	
C=CCCCCCCCCCCCCCC	-0.009% [at 15.8 µM] (inactive)	
COC(=O)c1ccc(C(=O)O)cc1	-14.6% (inactive)	
CC(O)C(CO)C(C)O (stereo not given)	-12% (inactive)	
CCCCCCCCCCCCCCBr	-10.2% (inactive)	
CCN1CCN(C(=O)N[C@@H](C(=O)N[C@@H]2C(=O)N3[C@@H]2SC(C)(C)[C@H]3C(=O)O)c2ccccc2)C(=O)C1=O	-14.8% [at 35.3 µM] (inactive)	
O=C(CCBr)N1CCN(C(=O)CCBr)CC1	0.518% [at 35.3 µM] (inactive)	
OCCC(F)(F)C(F)(F)C(F)(F)C(F)(F)C(F)(F)C(F)(F)F	-11.6% (inactive)	
C/C=C(\C)C=O	-10.4% (inactive)	
COC(=O)c1cc(Cl)c(NC(C)=O)cc1OC	-10.2% [at 35.3 µM] (inactive)	
CCOC(=O)[C@H](CCc1ccccc1)N[C@H]1CS[C@H](c2cccs2)CN(CC(=O)O)C1=O	-9.59% [at 35.3 µM] (inactive)	

Structure (SMILES)	cytotoxicity increase	Potency
Cc1ccc2ccccc2n1	-11.7% (inactive)	
CN(C)c1cc(NC(=O)CNC(C)(C)C)c(O)c2c1C[C@H]1C[C@H]3[C@H](N(C)C)C(=O)C(C(N)=O)=C(O)[C@@]3(O)C(=O)C1=C2O	-3.57% [at 35.3 µM] (inactive)	
BrCCOc1ccccc1	-1.68% (inactive)	
CC(=O)OCC(=O)[C@@]1(O)CC[C@H]2[C@@H]3CCC4=CC(=O)C=C[C@]4(C)[C@H]3[C@@H](O)C[C@@]21C	4.36% [at 35.3 µM] (inactive)	
Cc1ccc(Br)cc1	4.47% (inactive)	
CC(C)(C)C(=O)CC(=O)C(C)(C)C	-18.8% (inactive)	
CNC(C)=O	-13.9% (inactive)	
C=CC(=O)CC	-6.54% (inactive)	
C=CCN(CC=C)CC=C	-12.6% (inactive)	
O=Cc1ccccc1S(=O)(=O)O	8.08% (inactive)	
CC1=C(O)C(=O)CO1	-5.69% (inactive)	
CC1(C)CC(N)CC(C)(C)N1	-3.9% (inactive)	
CC(=O)SCC(CC(=O)c1ccc(C)cc1)C(=O)O (stereo not given)	0.337% [at 35.3 µM] (inactive)	
CC(C)c1cc(C(C)C)cc(C(C)C)c1	-14.3% (inactive)	
O=C(O)COc1ccc2ccccc2c1	-2.52% (inactive)	
C/C=C(\C)C(=O)OC/C=C(\C)CCC=C(C)C	0.134% (inactive)	
CN(C)c1ccncc1	-0.666% (inactive)	
CC(C)(O)CCCC1=CCC(C=O)CC1 (stereo not given)	-5.09% (inactive)	
CC(CC(=O)Cl)CC(C)(C)C (stereo not given)	2.96% (inactive)	
CCN(CC)CC	-1.59% (inactive)	
